EWS-Fli inh: blocks EWS/Fli oncoprotein-driven transcription | A673 NR0B1-luciferase reporter, viability-normalised | 0.67% of 350,000 active | inhibition, % at 12.6 µM;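 active means mean inhibition of at least 50% after viability correction, with every replicate also passing that limit; inconclusive means mean reaches 50% but only one of two replicates passes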;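 further: firefly luciferase signal divided by Alamar Blue viability fluorescence both relative to DMSO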
PAX8 reporter: PAX8 transcriptional activity inhibition; RMG-I TPO-luciferase reporter, SteadyGlo, 24 h; inhibition, % at 12.6 µM; 1.2% of 360,000 active;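 active means mean replicate inhibition at least 60% with every replicate also reaching 60%; inconclusive means only one of the two criteria is met; inactive means mean below 60% and not all replicates reaching 60%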;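 further: luciferase light reporting Pax8 driven TPO promoter activity; plate controls were median of neutral control wells for no effect and mitoxantrone controls for full effect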
PGC1a acetyl inh: modulators of PGC1a acetylation; U2OS PGC1a acetylation, AlphaScreen anti-acetyl-lysine; with virally co-expressed GCN5 acetyltransferase; inhibition, % at 15.6 µM; 0.17% of 350,000 active; AID 651687;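 active means every replicate shows inhibition of at least 40%; inconclusive means mean inhibition at least 40% but some replicate below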;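 further: 0% = neutral control wells and 100% = positive control wells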
F508del corr: correctors of CFTR F508del function in bronchial epithelial cells; 0.36% of 350,000 active; activity (quench increase), % at 7.58 µM; AID 720511; CFBE cells, YFP halide quenching; stimulated with forskolin plus potentiator P3; % fluorescence drop versus neutral controls;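 active means mean added fluorescence quench of at least 8% versus neutral control, with both replicates also reaching 8%; inconclusive means only one of the mean or replicate conditions met; inactive means mean below 8% and not both replicates reaching 8%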;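 further: cells transiently co-express mutant CFTR-F508del with the halide-sensitive YFP; corrector assay measuring rescue of mutant channel to the surface after 24 h compound exposure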
GSIS activator: primary screen for activators of insulin secretion dependent on glucose, INS-1E cells, GLuc reporter luminescence; INS-1E GLuc reporter insulin secretion, 2-3 h; activation, % at 16.6 µM; 0.61% of 370,000 active;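 active means lowest replicate activation of at least 40%, so every replicate reaches that level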;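 further: 0% = median of neutral control wells and 100% = median of IBMX positive control wells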
HIV Env fusion: inhibitors of HIV Env-mediated cell fusion. HeLa-JRFL Env/CEM21 cell fusion, luciferase. inhibition, % at 12.3 µM. 1.1% of 360,000 active. AID 651610;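 active means mean replicate inhibition score of at least 50 and every replicate individually at or above 50; inconclusive means only one of the two criteria met; inactive means mean below 50 and not all replicates reaching 50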;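 further: 0% = plate neutral controls and 100% = maraviroc near 300 nM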
* = called active by the depositor; i = inactive; ? = inconclusive; nt = no result shown; [ ] = remark or other dose. An excerpt weighted towards active compounds, which were near 2.7% of everything screened.

SMILES	EWS-Fli inh	PAX8 reporter	PGC1a acetyl inh	F508del corr	GSIS activator	HIV Env fusion
O=C1NC2C(=CC(O)C(O)C2O)c2cc3c(c(O)c21)OCO3 (centres undefined)	54.4*	nt	62.7*	-0.7	-26.4	64.5*
COC(=O)[C@H]1[C@H](CO)[C@H]2Cn3c(ccc(C4=CCCCC4)c3=O)[C@@H]1N2Cc1ccccn1	5.3	nt	nt	-0.6	4.1	nt
C=C1C(=O)OC2CC3(C)OC3C3OC3C3=CC(OC3=O)C12 (centres undefined)	57.6*	nt	-85.2	-8.4	nt	nt
O=C(CSC1c2ccccc2-c2ccccc21)N/N=C/c1ccccc1O	nt	nt	2.6	nt	nt	61.3*
O=c1[nH]c2cc(Cl)ccc2n1C1CCN(Cc2ccc(-c3nc4ccccc4nc3-c3ccccc3)cc2)CC1	18.8	47.9	nt	-1.6	-4.5	-6.8
CC1=NN(c2ccccc2)C(=O)/C1=C/c1c(O)[nH]c(=O)[nH]c1=O	-3.5	7.5	49.1*	-1.1	5.0	-4.8
C=CCCC[C@@H]1OC(=O)CNC(=O)C([C@@H](C)CC)NC(=O)[C@@H]2CCCN2C(=O)C([C@@H](C)CC)OC(=O)[C@H](Cc2ccccc2)N(C)C(=O)[C@H](C(C)C)NC(=O)C1(C)C (some centres undefined)	-0.8	54.7	-0.8	2.7	0.4	28.3
COC(=O)[C@@H]1[C@@H](CO)[C@@H]2Cn3c(ccc(C4=CCCCC4)c3=O)[C@H]1N2CC1CCCCC1	0.3	nt	-1.7	1.0	-9.0	nt
C=CCN1[C@@H]2CN(C(C)=O)C[C@H]1C2c1ccc(Br)cc1 (some centres undefined)	nt	nt	nt	nt	19.8	nt
C[n+]1c(-c2ccccc2)c2cc(N)ccc2c2ccc(N)cc21	11.2	96.2*	2.8	3.8	-37.6	31.0
CC(C)(C)c1cc(C=C(C#N)C#N)cc(C(C)(C)C)c1O	48.0	108.5*	nt	-0.8	nt	-15.9
Nc1ccc2ccc3cccc[n+]3c2c1	5.3	-80.3	nt	15.0*	-0.8	18.3
COC(=O)C1=C(c2cc3ccccc3s2)C[C@@H]2CC[C@H]1N2C(=O)NCc1ccc(C(F)(F)F)cc1	7.4	66.5*	nt	0.2	-24.8	3.3
COc1ccc(C2=CC(c3ccc(OC)c(OC)c3)c3c(c4ccccc4oc3=O)O2)cc1OC (centres undefined)	57.7*	12.0	-11.7	0.5	-15.9	-26.8
CCC(=NC(C)c1ccccc1)c1c(O)[nH]c(=O)[nH]c1=O (centres undefined)	5.8	-8.1	nt	2.6	65.8*	3.1
CC1(CCO)CC(C)(CCc2ccccc2)OO1 (centres undefined)	66.7*	40.7	-42.6	-0.3	nt	-22.0[16.7 µM]
COC(=O)[C@H]1[C@H](CO)[C@H]2Cn3c(ccc(-c4ccccc4OC)c3=O)[C@@H]1N2Cc1ccccc1	-13.0	nt	nt	nt	3.4	18.9[16.7 µM]
O=C1NC2C(O)C(O)C(O)C(O)C2c2cc3c(c(O)c21)OCO3 (centres undefined)	56.3*	105.0*	nt	-1.0	-28.7	118.7*
COc1cc(C2c3cc4c(cc3CC3COC(=O)C32)OCO4)cc(OC)c1O (centres undefined)	49.1	74.9*	nt	1.0	-4.6	-36.6
N#CC(C#N)=Cc1ccc(O)c(O)c1	8.4	17.5	-27.2	3.5	nt	27.7
O=c1c2ccccc2nc(/C=C/c2ccc([N+](=O)[O-])o2)n1-c1ccc(O)cc1	83.8*	68.8*	-143.6	-6.4	-17.0	i
O=C(CSC1c2ccccc2-c2ccccc21)N/N=C/c1ccc(C(=O)O)cc1	11.4	0.5	nt	nt	-7.2	-36.8
OC[C@@H]1Nc2ccc(C#Cc3cccnc3)cc2[C@@H]2NCC[C@H]12	nt	nt	nt	nt	28.2	nt
Cc1ccc(OC(=O)N(C)C[C@@H]2OCc3ccccc3-c3c(n(C)c4ccccc34)C(=O)N([C@H](C)CO)C[C@@H]2C)cc1	nt	-18.9	4.1	-0.4	7.4	nt
COC(=O)C1=C(c2cc3ccccc3o2)C[C@@H]2CC[C@H]1N2C(=O)NCc1ccc(F)cc1	-0.6	10.0	nt	2.3	-7.5	-7.9
SMILES	EWS-Fli inh	PAX8 reporter	PGC1a acetyl inh	F508del corr	GSIS activator	HIV Env fusion
CS(=O)(=O)N1CC2NC(C1)C2c1ccc(Br)cc1 (centres undefined)	nt	nt	nt	nt	5.4	nt
CCC1C(c2cc(OC)c(OC)c(OC)c2)c2cc3c(cc2OC1N1CCCC1)OCO3 (centres undefined)	55.9*	nt	nt	2.7	-10.5	-101.3
COC(=O)C1=C(c2ccc3ccccc3c2)C[C@@H]2CC[C@H]1N2C	-0.8	4.0	15.3	1.7	-0.2	8.6
CCC(=NCCC(c1ccccc1)c1ccccc1)c1c(O)[nH]c(=O)[nH]c1=O	nt	-40.0	nt	nt	75.2	nt
COC(=O)C1=C(c2cc3ccccc3s2)C[C@@H]2CC[C@H]1N2C(=O)NCC1CC1	0.4	13.0	nt	-0.5	-15.7	-5.4
CC=Cc1ccc2n(c1=O)C[C@@H]1[C@@H](CO)[C@H](C(=O)OC)[C@H]2N1CC1CCCC1 (mixture of isomers)	-6.4	nt	-0.5	-2.3	-6.5	nt
COC(=O)[C@H]1[C@H](CO)[C@H]2Cn3c(ccc(-c4cccc(F)c4)c3=O)[C@@H]1N2C(=O)CC1CC1	-9.6	nt	nt	nt	11.5	nt
COc1cccc(C(c2nnnn2Cc2ccccc2)N2CCC(n3c(=O)[nH]c4ccccc43)CC2)c1OC (centres undefined)	10.5	90.6*	10.5	1.2	10.8	-36.2
COC(=O)C1=C(c2cc3ccccc3o2)C[C@@H]2CC[C@H]1N2C(=O)NCc1cccc2ccccc12	0.1	6.3	-13.1	3.7	1.3	100.7*
CCC1(CC)C(=O)C=CNC1=O	-1.2	13.8	?	29.2*	nt	-1.5
O=c1[nH]c2ccccc2n1C1CCN(C(c2cccc3ccccc23)c2nnnn2Cc2ccccc2)CC1 (centres undefined)	11.9	73.3*	-10.4	2.7	9.1	-64.6
COC(=O)C1=C(c2ccc(F)cc2OCc2ccccc2)C[C@@H]2CC[C@H]1N2C(=O)NCc1ccc(C(F)(F)F)cc1	7.0	87.8*	nt	-2.7	2.2	32.1
COC(=O)C1=C(C(=O)OC)C2OC1c1cc3ccccc3cc12	2.2	108.6*	nt	-0.7	117.8*	23.2
CCCNC(=O)N1[C@@H]2c3ccc(-c4ccccc4OC)c(=O)n3C[C@H]1[C@H](CO)[C@H]2C(=O)O	8.0	-2.8	nt	0.8	7.2	nt
COC(=O)[C@@H]1[C@@H](CO)[C@@H]2Cn3c(ccc(-c4ccccc4)c3=O)[C@H]1N2CCc1ccccc1	0.1	nt	nt	-2.7	-2.7	nt
CCC(C)C1NC(=O)C2CCCN2C(=O)C(CC(C)C)OC(=O)CCNC(=O)C(C)N(C)C(=O)C(C(C)C)N(C)C1=O (centres undefined)	19.9	72.2*	-0.7	3.8	-22.1	14.1
CC(C)NC(=O)N1[C@@H]2Cn3c(ccc(-c4cccc(C(=O)N(C)C)c4)c3=O)[C@H]1[C@@H](C(=O)O)[C@@H]2CO	-7.2	nt	nt	nt	1.4	-12.0[16.7 µM]

Source: PubChem
